Data as given in the supplement of paper PMC8728848.
Only a selection was taken, and the strongest signals are over-represented in it overall.

Tests used:
Assay in all cases: glycan array binding signal (z-score within array); higher = stronger binding
Conditions in all cases: glycan notation: IUPAC condensed, linker removed
[1] = biological target: Fuc(a1-2)Gal(b1-3)[Fuc(a1-4)]GlcNAc(b1-2)Man(a1-3)[Fuc(a1-2)Gal(b1-3)[Fuc(a1-4)]GlcNAc(b1-2)Man(a1-6)]Man(b1-4)GlcNAc(b1-4)GlcNAc
Summary of the method: (§1)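 The binding signal is a Z-score computed within each array. Data were drawn from 3228 arrays in the Consortium for Functional Glycomics database, restricted to those with a known protein sequence. Scores were averaged over arrays of the same protein sequence at different concentrations or buffers, and over linkers, and negative values can be taken as non-binding.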

[2] = biological target: Fuc(a1-2)Gal(b1-4)Glc6S
Summary of the method: as §1

[3] = biological target: Fuc(a1-2)Gal(b1-4)GlcNAc(b1-2)[Fuc(a1-2)Gal(b1-4)GlcNAc(b1-4)]Man(a1-3)[Fuc(a1-2)Gal(b1-4)GlcNAc(b1-2)Man(a1-6)]Man(b1-4)GlcNAc(b1-4)GlcNAc
Summary of the method: as §1

[4] = biological target: Fuc(a1-2)Gal(b1-4)GlcNAc6S
Summary of the method: as §1

[5] = biological target: Fuc(a1-2)[GalNAc(a1-3)]Gal(b1-4)GlcNAc(b1-2)Man(a1-3)[Fuc(a1-2)[GalNAc(a1-3)]Gal(b1-4)GlcNAc(b1-2)Man(a1-6)]Man(b1-4)GlcNAc(b1-4)GlcNAc
Summary of the method: as §1

[6] = biological target: Fuc(a1-2)[GalNAc(a1-4)]Gal(b1-4)GlcNAc
Summary of the method: as §1

[7] = biological target: Fuc(a1-3)[Gal(b1-4)]Glc6S
Summary of the method: as §1

[8] = biological target: Fuc(a1-3)[Gal3S(b1-4)]GlcNAc
Summary of the method: as §1

[9] = biological target: Gal(a1-3)Gal(b1-4)[Fuc(a1-3)]GlcNAc(b1-2)Man(a1-3)[Gal(a1-3)Gal(b1-4)[Fuc(a1-3)]GlcNAc(b1-2)Man(a1-6)]Man(b1-4)GlcNAc(b1-4)GlcNAc
Summary of the method: as §1

[10] = biological target: Gal(a1-4)GlcNAc
Summary of the method: as §1

[11] = biological target: Gal(b1-3)GalNAc(b1-3)Gal(a1-4)Gal(b1-4)Glc
Summary of the method: as §1

[12] = biological target: Gal(b1-3)GalNAc(b1-4)Gal(b1-4)Glc
Summary of the method: as §1

[13] = biological target: Gal(b1-3)GlcNAc(b1-3)Gal(b1-4)[Fuc(a1-3)]GlcNAc(b1-6)[Gal(b1-3)GlcNAc(b1-3)]Gal(b1-4)Glc
Summary of the method: as §1

[14] = biological target: Gal(b1-4)GlcNAc(b1-3)Gal(b1-4)[Fuc(a1-3)]GlcNAc(b1-3)Gal(b1-4)[Fuc(a1-3)]GlcNAc
Summary of the method: as §1

[15] = biological target: Gal(b1-4)GlcNAc(b1-6)[Gal(b1-3)]GalNAc
Summary of the method: as §1

[16] = biological target: Gal3S(b1-4)GlcNAc
Summary of the method: as §1

[17] = biological target: Gal3S(b1-4)[Fuc(a1-3)]Glc
Summary of the method: as §1

[18] = biological target: Gal3S(b1-4)[Fuc(a1-3)]Glc6S
Summary of the method: as §1

[19] = biological target: Gal6S(b1-4)Glc
Summary of the method: as §1

[20] = biological target: GalNAc(a1-3)GalNAc(b1-3)Gal(a1-4)Gal(b1-4)GlcNAc
Summary of the method: as §1

[21] = biological target: GalNAc3S(b1-4)GlcNAc
Summary of the method: as §1

[22] = biological target: Glc(a1-4)Glc(a1-4)Glc(a1-4)Glc
Summary of the method: as §1

[23] = biological target: Glc(b1-4)Glc
Summary of the method: as §1

[24] = biological target: GlcNAc(a1-4)Gal(b1-4)GlcNAc(b1-3)Gal(b1-4)GlcNAc(b1-3)Gal(b1-4)GlcNAc
Summary of the method: as §1

[25] = biological target: GlcNAc(b1-2)[GlcNAc(b1-4)]Man(a1-3)[GlcNAc(b1-4)][GlcNAc(b1-2)Man(a1-6)]Man(b1-4)GlcNAc(b1-4)GlcNAc
Summary of the method: as §1

[26] = biological target: GlcNAc(b1-4)GlcNAc(b1-4)GlcNAc
Summary of the method: as §1

[27] = biological target: GlcNAc(b1-4)GlcNAc(b1-4)GlcNAc(b1-4)GlcNAc(b1-4)GlcNAc
Summary of the method: as §1

[28] = biological target: GlcNAc(b1-4)GlcNAc(b1-4)GlcNAc(b1-4)GlcNAc(b1-4)GlcNAc(b1-4)GlcNAc
Summary of the method: as §1

[29] = biological target: GlcNAc(b1-6)Gal(b1-4)GlcNAc
Summary of the method: as §1

[30] = biological target: GlcNAc6S(b1-3)Gal(b1-4)GlcNAc
Summary of the method: as §1

[31] = biological target: Man(a1-3)[Man(a1-6)]Man
Summary of the method: as §1

[32] = biological target: Man(a1-3)[Man(a1-6)]Man(b1-4)GlcNAc(b1-4)GlcNAc
Summary of the method: as §1

[33] = biological target: Neu5Ac(a2-3)Gal(b1-3)GalNAc(b1-4)[Neu5Ac(a2-3)]Gal(b1-4)Glc
Summary of the method: as §1

[34] = biological target: Neu5Ac(a2-3)Gal(b1-3)GlcNAc
Summary of the method: as §1

[35] = biological target: Neu5Ac(a2-3)Gal(b1-4)GlcNAc(b1-2)Man(a1-3)[GlcNAc(b1-2)Man(b1-4)GlcNAc(b1-2)Man(a1-6)]Man(b1-4)GlcNAc(b1-4)GlcNAc
Summary of the method: as §1

[36] = biological target: Neu5Ac(a2-3)Gal(b1-4)[Fuc(a1-3)]GlcNAc
Summary of the method: as §1

[37] = biological target: Neu5Ac(a2-6)Gal(b1-4)GlcNAc(b1-2)Man(a1-3)Man(b1-4)GlcNAc(b1-4)GlcNAc
Summary of the method: as §1

[38] = biological target: Neu5Ac(a2-6)Gal(b1-4)GlcNAc(b1-2)Man(a1-6)[Gal(b1-4)GlcNAc(b1-2)Man(a1-3)]Man(b1-4)GlcNAc(b1-4)GlcNAc
Summary of the method: as §1

[39] = biological target: Neu5Ac(a2-6)GlcNAc(b1-4)GlcNAc(b1-4)GlcNAc
Summary of the method: as §1

[40] = biological target: Neu5Ac(a2-8)Neu5Ac(a2-8)Neu5Ac
Summary of the method: as §1

[41] = biological target: Neu5Gc(a2-3)Gal(b1-4)Glc
Summary of the method: as §1

B1: CIH1 (Colletotrichum higginsianum) (protein)
chain: LPQATPTTPTPTSASAAATISATSSPTCSPGPVIDYTVVSGDTLTIISQRFSSGICNIADASGITNPNFLSLGQVLQVPTYVCTPDNTSCLAKEGSDTCVEGGPATHTIVAGDTFFLVAQSLGLDVNALLAANEGVDPLLLQIGDVINIPVC
glycan array binding signal (z-score) [1]: 0.015
glycan array binding signal (z-score) [2]: -0.071
glycan array binding signal (z-score) [3]: -0.061
glycan array binding signal (z-score) [4]: 0.014
glycan array binding signal (z-score) [5]: -0.074
glycan array binding signal (z-score) [6]: -0.071
glycan array binding signal (z-score) [7]: -0.072
glycan array binding signal (z-score) [8]: -0.065
glycan array binding signal (z-score) [9]: 0.011
glycan array binding signal (z-score) [10]: -0.052
glycan array binding signal (z-score) [11]: -0.071
glycan array binding signal (z-score) [12]: -0.063
glycan array binding signal (z-score) [13]: -0.057
glycan array binding signal (z-score) [14]: -0.079
glycan array binding signal (z-score) [15]: -0.072
glycan array binding signal (z-score) [16]: -0.067
glycan array binding signal (z-score) [17]: -0.081
glycan array binding signal (z-score) [18]: 0.006
glycan array binding signal (z-score) [19]: -0.079
glycan array binding signal (z-score) [20]: -0.066
glycan array binding signal (z-score) [21]: -0.066
glycan array binding signal (z-score) [22]: -0.047
glycan array binding signal (z-score) [23]: -0.046
glycan array binding signal (z-score) [24]: -0.08
glycan array binding signal (z-score) [25]: -0.065
glycan array binding signal (z-score) [26]: 2.91
glycan array binding signal (z-score) [27]: 9.28
glycan array binding signal (z-score) [28]: 20
glycan array binding signal (z-score) [29]: -0.073
glycan array binding signal (z-score) [30]: -0.055
glycan array binding signal (z-score) [31]: -0.045
glycan array binding signal (z-score) [32]: -0.069
glycan array binding signal (z-score) [33]: -0.055
glycan array binding signal (z-score) [34]: -0.05
glycan array binding signal (z-score) [35]: -0.08
glycan array binding signal (z-score) [36]: -0.069
glycan array binding signal (z-score) [37]: -0.004
glycan array binding signal (z-score) [38]: -0.069
glycan array binding signal (z-score) [39]: -0.004
glycan array binding signal (z-score) [40]: -0.065
glycan array binding signal (z-score) [41]: -0.081
